TLR9-MyD88 block – blocks human TLR9 binding to MyD88 | Q9NR96+Q99836 | CHO BLA complementation TLR9-MyD88, CCF4 FRET ratio | inhibition, % at 4.98 µM | 340,000 compounds, 0.21% hits | AID 504734;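 active = inhibition above the mean over all tested compounds plus 3 SD, cut at about 21% in these data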;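 also: 0% = DMSO only wells and 100% = clavulanate BLA inhibitor control wells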
Target sequence (Q99836 whole entry, looked up): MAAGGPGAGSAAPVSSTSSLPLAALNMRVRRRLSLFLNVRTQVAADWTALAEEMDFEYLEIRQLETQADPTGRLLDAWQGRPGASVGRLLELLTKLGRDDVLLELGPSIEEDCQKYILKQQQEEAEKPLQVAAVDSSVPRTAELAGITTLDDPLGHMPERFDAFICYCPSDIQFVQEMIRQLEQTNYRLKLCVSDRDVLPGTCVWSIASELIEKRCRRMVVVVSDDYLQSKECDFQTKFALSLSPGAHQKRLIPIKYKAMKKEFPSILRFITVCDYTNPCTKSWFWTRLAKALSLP
Target sequence (Q9NR96 whole entry, looked up): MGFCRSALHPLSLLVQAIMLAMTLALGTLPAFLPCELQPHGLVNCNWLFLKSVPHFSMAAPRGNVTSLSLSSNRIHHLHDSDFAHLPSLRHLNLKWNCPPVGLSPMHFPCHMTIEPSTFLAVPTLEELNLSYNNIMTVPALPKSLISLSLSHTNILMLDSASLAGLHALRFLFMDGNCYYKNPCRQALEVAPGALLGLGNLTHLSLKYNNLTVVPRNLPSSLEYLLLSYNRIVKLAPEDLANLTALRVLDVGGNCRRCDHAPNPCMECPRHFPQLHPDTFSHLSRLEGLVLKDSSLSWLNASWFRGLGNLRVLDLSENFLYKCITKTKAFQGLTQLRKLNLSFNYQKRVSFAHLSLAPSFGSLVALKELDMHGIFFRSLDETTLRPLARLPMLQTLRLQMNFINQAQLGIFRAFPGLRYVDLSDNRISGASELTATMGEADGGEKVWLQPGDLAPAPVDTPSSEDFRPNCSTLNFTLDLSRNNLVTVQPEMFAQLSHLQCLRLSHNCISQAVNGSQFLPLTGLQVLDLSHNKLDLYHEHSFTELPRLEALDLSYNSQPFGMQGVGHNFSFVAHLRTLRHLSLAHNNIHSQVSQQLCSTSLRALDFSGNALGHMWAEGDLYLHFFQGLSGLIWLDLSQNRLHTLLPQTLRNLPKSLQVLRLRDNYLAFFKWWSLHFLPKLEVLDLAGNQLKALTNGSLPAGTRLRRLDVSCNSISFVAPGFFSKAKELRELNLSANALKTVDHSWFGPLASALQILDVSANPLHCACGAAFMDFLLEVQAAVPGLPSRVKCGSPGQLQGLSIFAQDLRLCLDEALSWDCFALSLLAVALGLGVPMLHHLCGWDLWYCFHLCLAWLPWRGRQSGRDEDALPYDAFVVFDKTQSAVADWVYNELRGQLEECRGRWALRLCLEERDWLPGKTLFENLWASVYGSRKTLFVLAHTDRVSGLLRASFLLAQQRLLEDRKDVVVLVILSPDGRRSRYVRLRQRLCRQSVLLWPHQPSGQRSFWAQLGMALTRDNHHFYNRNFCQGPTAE
ANO1 activ – mouse TMEM16A channel activation, primary screen. Q8BHY3. HEK293 TMEM16A/YFP-H148Q/I152L, iodide quench fluorescence; stronger effect = lower value. B-score at 10 µM. 340,000 compounds, 0.3% hits;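 active = fluorescence-ratio B-score plate-corrected deviation score at least 3 library SD below zero, with starting fluorescence score within 5 deviations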;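 also: channel opened by trigger with iodide after compound preincubation; score built on the fluorescence ratio of max minus min over baseline; more negative score means more quench and so TMEM16A activation or potentiation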
GRK2 inh – blocks RNA aptamer binding to human GRK2. P25098. bead flow cytometry, FAM-aptamer displacement from GRK2. inhibition of aptamer binding, % at 10 µM. 330,000 compounds, 0.59% hits;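 active = inhibition of aptamer binding above 40%, roughly 3 SD of noise, on plates passing a quality check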;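 also: median bead fluorescence of bound FAM aptamer so fluorescent compounds give negative values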
NOD2 RIPK2 PPI – inhibitors of human NOD2-RIPK2 interaction; O43353; CHO BLA complementation NOD2-RIPK2, CCF4 ratio; inhibition, % at 4.98 µM; 360,000 compounds, 0.38% hits; AID 624267; in the data active = inhibition above about 21%;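 also: 0% = vehicle only and 100% = reference blocker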
TLR4 MyD88 comp – blocks binding of human TLR4 to MyD88 | O00206+Q99836 | HeLa CL3-4 TLR4/MyD88 BLA complementation, FRET ratio | inhibition, % at 8.4 µM | 200,000 compounds, 0.18% hits | AID 861; in the data active = inhibition above about 25%;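 also: 0% = vehicle and 100% = reference inhibitor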
ANO1 block – inhibitors of mouse TMEM16A calcium-activated chloride channel. 310,000 compounds, 1.2% hits. AID 588511. Q8BHY3. normalized B-score (activity score, 25-100; higher = stronger inhibition) at 10 µM. HEK293 TMEM16A/YFP iodide influx fluorescence, ionomycin;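 active = ratio plate-corrected score three or more library SD toward inhibition, starting fluorescence score within five deviations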;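 also: score derived from kinetic fluorescence span divided by baseline fluorescence per well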
TMEM16A reconf – TMEM16A (mouse) chloride channel inhibition, re-confirmation | 2,300 compounds, 39% hits | HEK293 TMEM16A/YFP-H148Q, iodide quench fluorescence; ionomycin added to raise cell calcium | inhibition, % at 10 µM | shares compounds with ANO1 block;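 active = mean duplicate percent inhibition, scaled so buffer wells are 0 and the reference blocker 100, over three buffer SD above buffer mean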
HEK293 Ca mobil – alters calcium mobilization in TMEM16A HEK293 cells, counter-screen; shares compounds with ANO1 block; TMEM16A/YFP HEK293, Fluo4 calcium mobilization; calcium response (% of ionomycin), % at 10 µM; 2,300 compounds, 2% hits; AID 652231;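 active = duplicate-averaged calcium signal over 20% of the ionomycin maximum, relative to buffer baseline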;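 also: each well's signal is peak minus trough fluorescence divided by its pre-addition baseline; 0% = buffer wells and 100% = ionomycin wells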
YFP-HEK293 quench – counter-screen for TMEM16A inhibitors: effect in parental YFP-HEK293 cells. shares compounds with ANO1 block. iodide YFP quench, ionomycin. YFP ratio F(max-min)/F0 at 10 µM. 2,300 tested, under 10 active;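 active = yellow fluorescent protein signal ratio exceeding the buffer control mean by over 5 SD of those controls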;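 also: ratio is mean of duplicate wells from kinetic YFP trace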
ClC-1 inh – selectivity of TMEM16A inhibitors: inhibition of rat ClC-1 chloride channel; shares compounds with ANO1 block; CHO ClC-1-YFP, iodide influx fluorescence quench; iodide control reads 0, buffer control 100; ratio percent, % at 10 µM; 2,300 tested, under 10 active; AID 652236;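 active = duplicate-mean ratio percent above the mean of iodide-only control wells, which defines zero, plus 5 of their SD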;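 also: higher percent means stronger block of ClC-1 iodide influx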
An asterisk follows results filed as active; i = inactive; . = not tested or not shown. This is a sample that favours compounds with a hit; in the whole collection about 2.2% have one here.

SMILES	TLR9-MyD88 block	ANO1 activ	GRK2 inh	NOD2 RIPK2 PPI	TLR4 MyD88 comp	ANO1 block	TMEM16A reconf	HEK293 Ca mobil	YFP-HEK293 quench	ClC-1 inh
COc1ccc(C(=O)COC(=O)c2ccccc2NS(=O)(=O)c2ccc(O)c([N+](=O)[O-])c2)cc1	-9	i	2	-10	.	25*	30%*	i	-0.86	-10
Cc1ccc(Cl)cc1N1CCN(S(C)(=O)=O)CC1	4	i	0	6	4	i	.	.	.	.
COc1ccc(NS(=O)(=O)c2ccc3oc(SC)nc3c2)cc1	3	i	1	3	.	i	.	.	.	.
Cc1ccc(CN2C(=O)C(C)Nc3ncnc(N4CCOCC4)c32)cc1 (centres undefined)	0	i	0	3	.	i	.	.	.	.
COc1ccc(CC(N)c2csc(Nc3cc(NCc4ccco4)ncn3)n2)cc1 (centres undefined)	.	.	.	-16	.	.	.	.	.	.
CC(C)c1ccc(OCC(=O)Nc2ccncc2)cc1	5	i	0	2	.	25*	i	i	-0.97	-12
Cc1ccc(C(=O)Nc2ccc(OCc3ccccc3)cc2)cc1[N+](=O)[O-]	1	i	1	-3	17	25*	i	i	-1.1	-4
O=C(CCC(=O)Nc1ccccc1)NNC(=O)CCc1ccccc1	5	i	0	-1	-1	i	.	.	.	.
Cc1c(-c2cc(Br)ccc2O)nc2cc3c(cc2c1C)OCO3	-5	i	11	-12	.	i	.	.	.	.
COCCN1C(=O)CSCC1(C)C(=O)Nc1c(C)cccc1C (centres undefined)	.	.	.	-6	.	.	.	.	.	.
CCc1cccc(OCC(=O)Nc2ccc(C)c(S(=O)(=O)N3CCCCCC3)c2)c1	-6	i	2	-11	.	100*	i	i	-1.2	-4
COc1ccc(NC(=O)[C@@H]2O[C@H](CO)[C@H](O)[C@H](O)[C@H]2O)cc1F	.	.	.	-6	.	.	.	.	.	.
COc1cccc2sc(=NC(=O)CS(=O)(=O)c3ccc(F)cc3)n(C)c12	0	i	2	-10	.	i	.	.	.	.
CSc1ccc(CN2CCC(C)(Oc3ccc(C(C)=O)cc3)C2)cc1 (centres undefined)	.	.	.	2	.	.	.	.	.	.
c1ccc(C[n+]2cccc3c4ccccc4ccc32)cc1	0	i	1	-8	7	25*	i	i	-1.1	-2
O=c1c2cc(F)ccc2sn1-c1ccccc1Cl	0	.	.	-5	.	.	.	.	.	.
CC(=O)N1C(=O)C(=C2C=C(C)OC(C)=C2)c2ccccc21	0	i	0	9	-5	i	28%*	i	-0.85	0
Cc1sc2ncnc(N3CCN(Cc4ccccc4)CC3)c2c1-c1ccccc1	5	i	0	-6	.	i	.	.	.	.
COC(=O)C(C)(C)ONC(=O)Nc1ccccc1Br	-2	i	2	2	12	25*	i	i	-1.1	-12
